{"source": "PubChem BioAssay (Tox21)", "note": "Several values for one entry are separate records, joined by “and”; a condition that tells them apart may be missing. Equal entries are not always repeated. Inconclusive results are not listed. Some compounds were tested as several samples or in several runs, with calls that do not always agree. Activity calls are given as the source filed them. Calls come from the whole dose curve; as a rule, active = well fitted cell-killing curve with a large enough effect in the repeat runs; inconclusive = weak or mixed curves, or effect the other way; inactive = no such curve, though single readings can be large or run the other way. % is set by controls: 0 for no effect and ±100 for the full control effect; potency is the fitted concentration of half-maximal effect."}
{"assay": "qHTS assay for identifying genotoxic compounds that show differential cytotoxicity against isogenic chicken DT40 cell lines with known DNA damage response pathways - Rev3 mutant cell line (AID 743014); note: nearly all actives have a fitted effect of over 55% in size", "settings": "chicken DT40 Rev3-/- viability, CellTiter-Glo, 40 h; series mostly up to 68.4 µM; activity, negative = cytotoxicity: at the top concentration", "excerpt": "National Center for Advancing Translational Sciences [NCATS]\nNIH Chemical Genomics Center [NCGC]\nU.S. Environmental Protection Agency [EPA]\nNational Institutes of Environmental Health Sciences [NIEHS]\nNational Toxicology Program [NTP]\nU.S. Food and Drug Administration [FDA]\nDNA repair pathways play a critical role in cellular homeostasis by repairing DNA damage induced by endogenous processes and xenobiotics. Isogenic chicken DT40 cell lines deficient in different DNA repair pathways can be used to identify genotoxic compounds and aid in characterizing the nature of the DNA damage induced. Two DNA repair-deficient cell lines with disrupted genes, Rad54/Ku70 or Rev3, were used to screen the Tox21 10K compound library. Possible genotoxicity was based on the presence of a significant increase in cytotoxicity in one or more of the DNA repair-deficient cell lines compared to that observed in the parental DNA repair-proficient cell line. CellTiter Glo viability assay (Promega, Madison, WI) was used to measure cell viability in these cells after compound treatment. This assay includes the data from the Rev3 mutant cell line.\nTox21 Assay Protocol Summary:\n300 DT40 mutant cells in 5 uL/well were dispensed into white, solid-bottom 1536-well plates using a Multidrop Combi (ThermoFisher Scientific, Waltham, MA) dispenser. After the assay plates were incubated at 37 C/5% CO2 for approximately 0.5 hour, 23 nL of compounds dissolved in DMSO, positive controls or DMSO only was transferred into the assay plate by a pintool work station (Kalypsys, San Diego, CA). The assay plates were incubated at 37 C/5% CO2 for 40 hours. After 5 uL per well of CellTiter-Glo reagent was added into each well of the assay plates, the plates were incubated for 30 min at room temperature and the luminescence intensity of the plates was measured using a ViewLux (PerkinElmer, Shelton, CT) plate reader."}
{"smiles": "Cc1cccc(CN2CCN(C(c3ccccc3)c3ccc(Cl)cc3)CC2)c1", "note": "(stereo not given)", "Potency": "5.07 µM (active)"}
{"smiles": "CCc1cc(Cc2cc(CC)c(N)c(CC)c2)cc(CC)c1N", "Potency": "61.1 µM (active)"}
{"smiles": "OCCN(CCO)c1nc(N2CCCCC2)c2nc(N(CCO)CCO)nc(N3CCCCC3)c2n1", "Potency": "9.44 µM (active)"}
{"smiles": "CSc1ccc2c(c1)C(N1CCN(C)CC1)Cc1ccccc1S2", "note": "(stereo not given)", "Potency": "6.68 µM (active)"}
{"smiles": "Cc1onc(-c2c(Cl)cccc2Cl)c1C(=O)N[C@@H]1C(=O)N2[C@@H]1SC(C)(C)[C@@H]2C(=O)O", "activity, negative = cytotoxicity": "2.25% (inactive)"}
{"smiles": "C=CC(=O)OCCn1c(=O)n(CCOC(=O)C=C)c(=O)n(CCOC(=O)C=C)c1=O", "Potency": "2.43 µM (active)"}
{"smiles": "CC(C)(C)C(=O)OCOC(=O)[C@@H]1N2C(=O)[C@@H](NC(=O)[C@H](N)c3ccccc3)[C@H]2SC1(C)C", "activity, negative = cytotoxicity": "15.8% [at 31.4 µM] (inactive)"}
{"smiles": "COc1cc(-c2nc(NC(=O)c3cc4cc(C)cc(C)c4n3CC(=O)O)sc2CCC2CCCCC2)c(OC)cc1Cl", "Potency": "22.3 µM (active)"}
{"smiles": "CN(C/C=C/C#CC(C)(C)C)Cc1cccc2ccccc12", "activity, negative = cytotoxicity": "9.23% (inactive)"}
{"smiles": "O=C(O)c1c(Cl)cccc1Cl", "activity, negative = cytotoxicity": "5.94% (inactive)"}
{"smiles": "CC1(C)CCC(C)(C)c2cc(C(=O)Nc3ccc(C(=O)O)cc3)ccc21", "Potency": "19.3 µM (active)"}
{"smiles": "OCCN1CCN(CC/C=C2/c3ccccc3Sc3ccc(C(F)(F)F)cc32)CC1", "Potency": "13.3 µM (active)"}
{"smiles": "CCC1=C[C@@H]2CN(C1)Cc1c([nH]c3ccccc13)[C@@](C(=O)OC)(c1cc3c(cc1OC)N(C)[C@H]1[C@@](O)(C(=O)OC)[C@H](OC(C)=O)[C@]4(CC)C=CCN5CC[C@]31[C@@H]54)C2", "Potency": "0.0841 µM (active)"}
{"smiles": "CC[C@H]1O[C@]2(CC[C@@H]1C)C[C@@H]1C[C@@H](C/C=C(\\C)C[C@@H](C)/C=C/C=C3\\CO[C@@H]4[C@H](O)C(C)=C[C@@H](C(=O)O1)[C@]34O)O2", "Potency": "6.8 µM (active)"}
{"smiles": "CC(NN)c1ccccc1", "note": "(stereo not given)", "activity, negative = cytotoxicity": "3.99% (inactive)"}
{"smiles": "O=C(OCC1CO1)C1CCCCC1C(=O)OCC1CO1", "note": "(stereo not given)", "Potency": "0.77 µM (active)"}
{"smiles": "COc1ccc(-c2ccc3cc(C(=O)O)ccc3c2)cc1C12CC3CC(CC(C3)C1)C2", "activity, negative = cytotoxicity": "-15.1% (inactive)"}
{"smiles": "O=C(N/N=C/c1ccccc1O)c1ccncc1", "Potency": "2.98 µM (active)"}
{"smiles": "O=[N+]([O-])c1cc([N+](=O)[O-])c2ccc(S(=O)(=O)O)cc2c1O", "activity, negative = cytotoxicity": "4.29% (inactive)"}
{"smiles": "Oc1cc2ccccc2c2ccccc12", "Potency": "1.72 µM (active)"}
{"smiles": "COCCCC/C(=N\\OCCN)c1ccc(C(F)(F)F)cc1", "Potency": "9.44 µM (active)"}
{"smiles": "Cc1cc(CCN2CCN(c3nsc4ccccc34)CC2)cc2c1NC(=O)CC2(C)C", "Potency": "5.45 µM (active)"}
{"smiles": "OCc1c[nH]c2ccccc12", "Potency": "51.4 µM (active)"}
{"smiles": "C[n+]1cc2c3c(ccc2c2ccc4cc5c(cc4c21)OCO5)OCO3", "Potency": "2.11 µM (active)"}
{"smiles": "CCCCc1oc2ccc(NS(C)(=O)=O)cc2c1C(=O)c1ccc(OCCCN(CCCC)CCCC)cc1", "Potency": "13.3 µM (active)"}
{"smiles": "Cc1ccc(O)c2ncccc12", "Potency": "2.98 µM (active)"}
{"smiles": "CCOC(=O)c1nc(C(Cl)(Cl)Cl)n(-c2ccc(Cl)cc2Cl)n1", "Potency": "34.4 µM (active)"}
{"smiles": "Nc1c2ccccc2nc2ccccc12", "Potency": "2.66 µM (active) and 2.14 µM (active)"}
{"smiles": "O=[N+]([O-])c1cc(Cl)c(Cl)c(Cl)c1Cl", "activity, negative = cytotoxicity": "-3.4% (inactive)"}
{"smiles": "CC(C)(C)c1ccc(C(=O)CCCN2CCC(OC(c3ccccc3)c3ccccc3)CC2)cc1", "Potency": "5.31 µM (active)"}
{"smiles": "NNc1nc(-c2ccc(N)cc2)cs1", "Potency": "21.7 µM (active)"}
{"smiles": "O=C(Nc1ccc(Oc2ccc(Cl)cc2)c(Cl)c1)c1cc(I)cc(I)c1O", "activity, negative = cytotoxicity": "-6.35% (inactive)"}
{"smiles": "O=C(Nc1cccc(Cl)c1)OCC#CCCl", "Potency": "21.7 µM (active)"}
{"smiles": "Nc1ccc2c3c(cccc13)-c1ccccc1-2", "Potency": "27.6 µM (active)"}
{"smiles": "CCCCC(CC)COP(=O)(O)OCC(CC)CCCC", "note": "(stereo not given)", "activity, negative = cytotoxicity": "-8.07% (inactive)"}
{"smiles": "CCCCCCCCCCCCCC[P+](CCCC)(CCCC)CCCC", "note": "(tested in a mixture with another compound)", "Potency": "0.218 µM (active)"}
{"smiles": "CCCCCCCC/C=C\\CCCCCCCCOCCO", "Potency": "5.62 µM (active)"}
{"smiles": "CCN(CCC#N)c1ccc(N=Nc2c(Cl)cc([N+](=O)[O-])cc2Cl)cc1", "Potency": "10.9 µM (active)"}
{"smiles": "COc1ccc(C(=O)/C(Br)=C\\C(=O)O)cc1", "Potency": "inactive and 6.11 µM (active)"}
{"smiles": "CCCCCCOC(=O)c1ccc(O)cc1", "Potency": "48.6 µM (active)"}
